The sample as a whole holds a higher share of hits than the screen did.
CBX7 AlphaScr: CBX7 chromodomain binding inhibitors, primary screen, biochemical, AlphaScreen | 1.1% of 66,000 active | AlphaScreen His6-CBX7 / biotin-H3K27me3 peptide binding; active compounds read low | Chromobox protein homolog 7 (Homo sapiens), O95931 | normalised signal (fraction of DMSO) (no concentration beside the values); in the data active means normalised signal below about 0.5
Target sequence (O95931 whole entry, looked up): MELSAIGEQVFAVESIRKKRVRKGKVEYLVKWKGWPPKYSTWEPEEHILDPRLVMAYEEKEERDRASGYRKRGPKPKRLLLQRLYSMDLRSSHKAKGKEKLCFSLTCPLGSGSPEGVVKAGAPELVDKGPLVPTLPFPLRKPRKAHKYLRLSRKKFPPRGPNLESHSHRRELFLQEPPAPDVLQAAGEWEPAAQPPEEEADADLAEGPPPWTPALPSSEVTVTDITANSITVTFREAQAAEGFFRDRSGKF
* hit, by the source's call; ! = a repeat was not active.

SMILES | CBX7 AlphaScr
CC(C)c1ccc(CN(C(=O)COc2ccc(C(C)C)cc2)C2CCS(=O)(=O)C2)cc1 (stereo not drawn) | 1.1
NC(=O)c1c(NC(=O)CN2CCCCC2)sc2c1CCCC2 | 0.96
COc1ccc(N2CCN(c3oc(COc4cccc(C)c4)nc3C#N)CC2)cc1 | 0.49*
COc1ccc(-c2nc(-c3ccc(C)cc3)[nH]c2-c2ccc(OC)cc2)cc1 | 0.7
COc1ccc(OC)c(NC2c3ccccc3C(=O)N2c2ccc(Cl)cn2)c1 (stereo not drawn) | 0.34*
COc1ccc(-c2nc(Nc3ccc(C)cc3Br)c3ccccc3n2)cc1OC | 0.98
CCOc1ccccc1NC(=O)CCc1c(C)nc2c(c(C)nn2-c2ccc(C)cc2)c1C | 0.81
Cc1ccc(C(=O)CC2(O)C(=O)N(Cc3ccc(Cl)cc3)c3ccccc32)cc1 (stereo not drawn) | 0.73
CCOc1ccc(C(=O)c2cn(Cc3ccc(F)cc3)c3ccc(OC)cc3c2=O)cc1 | 0.76
COc1cc(OC)cc(-c2nnc(NC(=O)c3ccc(S(=O)(=O)N4CCCC4)cc3)o2)c1 | 0.86
Cc1cccn2c(Nc3ccc4c(c3)OCCO4)c(-c3ccc(Cl)cc3)nc12 | 0.48*
COc1ccc(CN(C)CCc2ccccn2)cc1OC | 0.47*
CC(=O)Nc1nc(C)c(-c2csc(Nc3ccc(Br)cc3)n2)s1 | 0.96
CCCn1cnc2cc(NCc3cccc(Br)c3)ccc21 | 0.33*
COc1ccc(NC2c3ncccc3C(=O)N2Cc2ccc(F)cc2)cc1Cl (stereo not drawn) | 0.62
Cc1nnc(NC(=O)c2ccc(S(=O)(=O)N3CC(C)OC(C)C3)cc2)o1 (stereo not drawn) | 0.0066*
Cc1ccc(CNC(=O)C2CCCN(Cc3nc(-c4cccc(Cl)c4)oc3C)C2)cc1 (stereo not drawn) | 1
CCCCn1c(CCCNC(=O)c2ccccc2)nc2ccccc21 | 1.2
Fc1ccc(Nc2c(-c3ccccn3)nc3ccc(Br)cn23)cc1 | 0.95
Cc1nn(CC(O)Cn2c(C)c(C)c3ccccc32)c(C)c1Br (stereo not drawn) | 0.44*
O=C(Cn1ncc2c1-c1ccccc1OC2)N1CCCCCC1 | 1.2
COc1cc(S(=O)(=O)NCCc2c(C)[nH]c3ccc(C)cc23)ccc1Cl | 0.43*
Cc1ccc2cc(CCNC(=O)C34CC5CC(CC(C5)C3)C4)c(=O)[nH]c2c1C | 1.1
O=C(CN1C(=O)CCSc2ccccc21)NC1CCCCCC1 | 1
Cc1ccccc1OCCCC(=O)Nc1nc(-c2ccc(Br)cc2)cs1 | 1.1
SMILES | CBX7 AlphaScr
O=C(NCCN1CCCCCC1)c1cc(=O)[nH]c2ccc(S(=O)(=O)N3CCCCC3)cc12 | 1.1
Cc1ccc(NC2c3ncccc3C(=O)N2Cc2ccc(F)cc2)cc1C (stereo not drawn) | 0.79
Cc1ccc(-c2noc(CSc3nc4ccccc4[nH]3)n2)cc1 | 1.1
O=c1c(-c2cc(Br)ccc2NCc2ccccc2)nc2ccccc2n1Cc1ccccc1 | 0.37*
Cc1ccc(-n2cnc3cc(C(=O)NCc4ccc(F)cc4)ccc32)cc1Cl | 1
CCCCn1cnc2cc(NCc3cccc(OC)c3)ccc21 | 0.36*
COc1ccc(OC)c(NC(=O)CSc2nccn2-c2ccc(F)cc2)c1 | 0.48*
CCCCn1cnc2cc(NCc3ccc(OCC)cc3)ccc21 | 0.78
Cc1n[nH]c(C)c1CCCCCCOc1ccc(F)cc1 | 1
Cc1ccc2nc(-c3ccccn3)c(Nc3ccc(C(C)C)cc3)n2c1 | 0.62
CCOc1ccc(Nc2nc(-c3c(C)nc4sccn34)cs2)cc1 | 0.67
Cc1ccccc1NC(=O)c1ccc(F)c(S(=O)(=O)N2CCCCCC2)c1 | 0.99
CCCNC(=O)Cn1cnc2sc(C(=O)NCc3ccccn3)c(C)c2c1=O | 0.96
CCOC(=O)c1cnc2c(C)cc(C)cc2c1Nc1ccc(N(C)C)cc1 | 0.33*
CCc1ccccc1NC(=O)C1CCN(S(=O)(=O)c2ccc3c(c2)CCC(=O)N3)CC1 | 1
Cc1ccc(Nc2nc(-c3c(C)nc4cc(C)ccn34)cs2)c(C)c1 | 0.42*!
c1ccc(-c2csc(N3CCN(Cc4ccc5c(c4)OCO5)CC3)n2)cc1 | 0.96
CN(C)c1oc(C(c2ccccc2)c2ccccc2)nc1S(=O)(=O)c1ccc(Cl)cc1 | 0.91
CCCn1cnc2cc(NCc3ccccc3Cl)ccc21 | 0.84
CCc1ccc(-c2nc(CN3CCC(C(=O)N4CCOCC4)CC3)c(C)o2)cc1 | 1
CC1CCN(S(=O)(=O)c2ccc3[nH]cc(C(=O)NC4CCCCCC4)c(=O)c3c2)CC1 | 0.93
CC(C)c1ccc2oc(-c3ccc(NC(=O)c4ccc(Cl)cc4)cc3)nc2c1 | 0.97
Fc1ccc(-c2nnc3ccc4ccccc4n23)cc1 | 0.87
O=C1Nc2ccccc2Oc2cc([N+](=O)[O-])cc(OCCO)c21 | 0.93
O=C(c1c[nH]c2ccc(S(=O)(=O)N3CCCCC3c3cccnc3)cc2c1=O)N1CCCC1 (stereo not drawn) | 1
SMILES | CBX7 AlphaScr
CCOC(=O)N1CCC(Nc2c(N3CCCCC3CC)c(=O)c2=O)CC1 (stereo not drawn) | 0.98
Cc1ccnc(Nc2nc(-c3c(C)nc4cc(C)ccn34)cs2)c1 | 0.68
Cc1ccc(CCN2C(=O)CCC2(C)C(=O)NC2CCCCCC2)cc1 (stereo not drawn) | 0.97
CCn1cnc2cc(NCc3cccc(OC)c3)ccc21 | 0.91
COc1ccc(/C=C/c2cc(C(F)(F)F)[nH]c(=O)n2)cc1OC | 0.88
CC(C)=C1C2C=CC1C1C(=O)N(c3cccc(C(=O)O)c3)C(=O)C21 (stereo not drawn) | 1.1
COc1ccc(-c2nc(-c3ccccc3)c(-c3cccs3)[nH]2)cc1 | 0.82
COc1ccc2nc(N3CCCC(C(=O)NCc4ccc5c(c4)OCO5)C3)sc2c1 (stereo not drawn) | 1
CCOc1ccc(NC(=O)CCc2c(C)nc3cc(-c4ccccc4)nn3c2C)cc1 | 0.97
COc1ccccc1N1CCN(CC(O)COc2ccc(C(C)C)cc2)CC1 (stereo not drawn) | 0.94
Cc1nc2sccn2c1-c1csc(Nc2cccc(O)c2)n1 | 0.27*!
CN(C1CCCCC1)S(=O)(=O)c1ccc(C(=O)Nc2ccc(-c3nc4ccccc4[nH]3)cc2)cc1 | 1
COc1ccc(-c2noc(CN3CCC(C(N)=O)CC3)n2)cc1 | 1
CCOc1ccccc1NC(=O)CSc1nccn1-c1cccc(C)c1 | 0.76
Cc1ccn2c(NC(=O)c3ccc(F)cc3)c(-c3ccccc3)nc2c1 | 1.2
COc1cc2c(C(=O)Nc3cccc(C)n3)cn(CC(C)C)c(=O)c2cc1OC | 0.98
c1nc(Oc2ccc3c4c2CCCN4CCC3)c2c3c(sc2n1)CCCC3 | 0.27*
Cc1nnc(NC(=O)CSc2nnc(CNC(=O)COc3ccc(Cl)cc3)o2)s1 | 0.85
COc1ccc(CN2C(=O)c3cccnc3C2Nc2ccc(OC)cc2)cc1 (stereo not drawn) | 0.017*
Cc1ccc(C)c(NCC(O)Cn2c(C)c(C)c3ccccc32)c1 (stereo not drawn) | 0.67
COc1ccc(NC(=O)Cn2cc(S(=O)(=O)c3ccccc3)c(=O)c3ccccc32)c(OC)c1 | 0.94
COc1ccc(-c2[nH]ncc2-c2ccc(Br)cc2)c(O)c1 | 0.6

From PubChem BioAssay
